A selection: hits, their analogues and other compounds. The true share with any hit is near 21%.
Pf growth 96h = P. falciparum growth inhibition at 96 hour, primary screen for plastid delayed-death inhibitors; Potency, µM (series often up to 28.7 µM), for inactives: top-dose activity change, negative = inhibition, usual class: inhibitors; P. falciparum luciferase reporter growth, 96 h; AID 504834; 320,000 tested, 6.9% active; further: potency means the concentration at half of the fitted maximal effect; on the % scale 0 is the no-effect control and ±100 the full control effect
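Erythrocytes infected with luciferase-expressing P. falciparum were dispensed at 2% hematocrit and 0.05% parasitemia (final), then incubated with compounds 96 hours at 37 C in 5% CO2. Luminescence after detection reagent addition reported growth.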
HCMV inh = human cytomegalovirus inhibition. HFF cells, HCMV-luciferase reporter, 72 h; hits give low values. activity change, negative = inhibition, % at 57.5 µM. 410,000 tested, 4.5% active; in the data active means activity change below about -60%; inconclusive means no clear call, values can overlap the other calls; inactive means above about -39%; further: on the % scale 0 is the no-effect control and ±100 the full control effect
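Screen run at 2 compound doses on HFFs infected with reporter HCMV, MOI 1 PFU/cell. Luciferase activity from cell lysates at 72 h post infection gave inhibition relative to buffer-only and Salinomycin wells.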
Cycloheximide cs = counter-screen for Shiga toxin inhibitors: cycloheximide protein synthesis inhibition; 300,000 tested, 12% active; cell reporter, cycloheximide protein synthesis inhibition counterscreen; max response, %; in the data active means max response mostly above about 13%, no sharp cut-off; inactive means mostly below about 14%; further: read at 38.3 µM for the half of the compounds with a filed dose; 0% is about no effect
Shiga inhibitor = Shiga toxin inhibition | Vero cells, Shiga toxin protein synthesis inhibition reporter | inhibition, % at 38.7 µM | 290,000 tested, 9.2% active | AID 2315; in the data active means inhibition mostly above about 28%, no sharp cut-off; inactive means mostly below about 43%; further: 0% is about no effect
Pf growth 48h = P. falciparum growth inhibition at 48 hours (one generation) | P. falciparum luciferase growth in erythrocytes, 48 h | 310,000 tested, 5.9% active | Potency, µM (top dose mostly 28.7 µM), without a hit: at the highest dose activity change, negative = inhibition, hits mostly inhibitors; further: potency means the concentration at half of the fitted maximal effect; on the % scale 0 is the no-effect control and ±100 the full control effect
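Firefly luciferase activity from engineered P. falciparum reports growth; inhibitors lower the luminescent signal. Cultures contained 2% hematocrit erythrocytes at 0.1% final parasitemia.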
HCV inhibitor = inhibitors of hepatitis C virus infection; Potency, µM (titrated, usually from 41.8 µM), without a hit: top-dose activity change, negative = inhibition, most hits filed as inhibitors; Huh7.5.1 HCVcc-Cre infection, luciferase reporter, 44 h; 340,000 tested, 3.4% active; further: potency means the concentration at half of the fitted maximal effect; on the % scale 0 is the no-effect control and ±100 the full control effect
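1,000 cells/well; 4 h culture; + compound; + HCVcc-Cre (~0.5 moi); 44 h; luciferase substrate, RT 15 min; read 15 sec.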
An asterisk follows results filed as active; ? = inconclusive; nt = no result given; + = active, no number. Unless noted, the call rests on the fitted dose curve; in most records, active means well fitted inhibition curve with a large enough effect; inconclusive means small, poorly fitted or top-dose-only effect, or another doubt; inactive means no such curve, though single readings can be large or run the other way.

SMILES	Pf growth 96h	HCMV inh	Cycloheximide cs	Shiga inhibitor	Pf growth 48h	HCV inhibitor
COc1ccnc(CSC(N)=Nc2ccccc2C(F)(F)F)c1	19.5%	-0.9	14.7	22.0*	12.8%	11.8%
CSc1ccccc1OCc1cc(C(=O)NCCc2nc(C)cc(C)n2)no1	6.9%	55.3	24.0*	43.0*	?	?
COc1ccc2c(COC(=O)CC3Sc4ccccc4NC3=O)cc(=O)oc2c1 (stereo not given)	?	-38.9	19.9*	55.9	?	-3.6%
CCN1CCN(c2ccc(S(=O)(=O)N3CCCCC3)cc2NC(=O)/C=C/c2ccc(OC)c(OC)c2)CC1	6.57µM*	-4.3	nt	nt	6.57µM*	2.1%
CCc1ccc(CN(C)CC(O)COc2cccc3ccccc23)cc1 (stereo not given)	?	-20.1	-3.8	-13.6	0.0%	?
CCOc1ccc(C(=O)NC(=S)NC2CCCC2)cc1[N+](=O)[O-]	?	-29.5	-1.8	15.8	?	?
Cc1cccc(-c2cc3nc(C)c(C)c(NCCCn4ccnc4)n3n2)c1	?	-24.7	16.0	27.0	1.65µM*	?
COc1ccc(-c2csc(N3CCC(c4ccccc4)CC3)n2)cc1	19.5%	-39.1	-3.2	-3.4	13.2%	8.2%
O=C(Nc1cc(C(F)(F)F)ccc1N1CCOCC1)c1cccnc1Cl	8.9%	-24.9	7.8	-13.3	-8.9%	3.7%
CCOC(=O)Cn1c(=O)n(Cc2ccc(C)cc2)c(=O)c2cccnc21	?	0.0	-1.2	-5.2	-3.5%	0.794µM*
CCOC(=O)c1c(N)sc(C(=O)N(CC)CC)c1C	8.5%	-11.7	0.4	-6.4	30.3%	3.0%
NS(=O)(=O)c1ccc(CCNC(=O)c2ccccc2Cc2ccccc2)cc1	?	-60.7*	-4.2	-8.3	-1.1%	4.4%
CN[C@@H](CC(C)C)C(=O)N[C@@H]1C(=O)N[C@H](CC(N)=O)C(=O)N[C@@H]2C(=O)N[C@H]3C(=O)N[C@H](C(=O)N[C@H](C(=O)O)c4cc(O)cc(O)c4-c4cc3ccc4O)[C@H](O)c3ccc(c(Cl)c3)Oc3cc2cc(c3O[C@H]2O[C@@H](CO)[C@@H](O)[C@@H](O)[C@@H]2O[C@@H]2C[C@](C)(N)[C@H](O)[C@H](C)O2)Oc2ccc(cc2Cl)[C@@H]1O	-11.0%	nt	nt	nt	-7.3%	nt
CCCCCCCCCn1c2c(c(=N)c3c1CCC3)CCCC2	27.4%	nt	-7.8	-53.2	?	3.16µM*
O=C(COC(=O)c1cccc(S(=O)(=O)N2CCc3ccccc3C2)c1)NCc1ccco1	7.3%	-26.9	0.5	-5.8	-0.1%	10.7%
Cc1cc(C)c(OCC(=O)NCC(c2ccco2)N2CCCCC2)c(C)c1 (stereo not given)	11.7µM*	?	nt	nt	13.1µM*	-11.7%
O=[N+]([O-])c1ccc(/C=N/Nc2ccccn2)cc1	?	1.5	20.0*	60.3*	63.3%	0.5%
O=C(OCC1COc2ccccc2O1)c1c(F)cccc1F (stereo not given)	?	7.7	21.2*	51.0	4.15µM*	19.7%
COc1ccc(S(=O)(=O)N2CCN(CC(=O)Nc3c(C)n[nH]c3C)CC2)cc1OC	nt	15.0	nt	nt	nt	0.9%
O=C(Cn1c(=O)c2c(ncn2Cc2ccccc2)n(Cc2ccccc2)c1=O)N1CCCC1	?	-27.1	-2.6	12.4	?	20.3%
O=C(OCC1CC(c2ccccn2)=NO1)c1ccc(Br)cc1 (stereo not given)	-2.0%	8.5	56.2*	40.9	25.8%	12.4%
COc1ccc(CCNC(=O)COc2cc(O)c3c(c2)OC(C)(C)CC3=O)cc1OC	?	21.4	-1.7	-4.7	?	3.16µM*
CC(C#Cc1c([C@@H](C)Oc2ccccc2)nnn1Cc1ccccc1)Oc1ccccc1 (stereo not given in full)	9.28µM*	-8.2	9.1	-3.0	11.7µM*	-4.3%
Cc1nc(SCC(=O)N2CCN(C(=O)c3ccco3)CC2)c2c(C)c(C)sc2n1	?	-24.6	-2.7	-8.3	?	-18.6%
Cc1nc(SCC(=O)Nc2ccccc2C)cc(-c2ccccc2)n1	nt	-3.3	nt	nt	nt	nt
SMILES	Pf growth 96h	HCMV inh	Cycloheximide cs	Shiga inhibitor	Pf growth 48h	HCV inhibitor
CN1CCN(C(=O)CCN2C(=O)/C(=C/c3cccc(Br)c3)SC2=S)CC1	3.9%	-16.7	-0.9	9.3	-29.9%	?
CCOC(=O)C1C(=O)N(C(=O)c2ccc(OC)cc2)CC1c1ccccc1 (stereo not given)	nt	17.5	9.6*	16.5	23.4%	?
Oc1c(Br)cc(C2N=C(c3ccccc3)NO2)cc1Br (stereo not given)	70.6%	162.4	25.8*	103.3*	-3.7%	-5.3%
CCOc1cccc(NC(=O)C2CC(=O)N(c3ccc(F)cc3)C2)c1 (stereo not given)	?	-31.4	-3.4	57.3	-3.7%	29.1%
Cc1cc2oc(=O)cc(CN3CCN(C/C=C/c4ccccc4)CC3)c2cc1O	nt	-20.4	-3.2	7.5	2.94µM*	nt
CCN(CC)CCNC(=O)c1ccc2nc(CCc3ccccc3)oc2c1	nt	11.1	nt	nt	nt	nt
CC(C)c1ccccc1OCCCCCN1CCOCC1	nt	17.9	nt	nt	nt	-16.2%

High-throughput results as filed in PubChem.
